According to article PMC5913336, “True equilibrium measurement of transcription factor-DNA binding affinities using automated polarization microscopy”:

Target: T1, Ems (Drosophila melanogaster, UniProt P18488 373-462)
T1 sequence: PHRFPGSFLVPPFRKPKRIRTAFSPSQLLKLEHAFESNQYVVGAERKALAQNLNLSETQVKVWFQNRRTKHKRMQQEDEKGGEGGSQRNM
Assay: FP; 33 mM phosphate pH 7.0, 90 mM NaCl, 0.01% Tween 20, 0.1 mM DTT, 0.5% agarose; room temperature
Conditions: tags: N-GST (pGEX-6P-1, kept); dsDNA, one strand shown

For CACGTAATTAGCGCA, which binding signal is on record?
Its binding signal is 6.39 Kd / Kd of best base at the position.

How did the binding signal turn out when CACGTAATTAGATCA was run?
The binding signal was 2.14 Kd / Kd of best base at the position.

How did the binding signal turn out when CACGTAATTAGCTGA was run?
Its binding signal is 4.73 Kd / Kd of best base at the position.

For GACGTAATTAGCTCA, which binding signal is on record?
Its binding signal is 1.01 Kd / Kd of best base at the position.

For CACGTAATAAGCTCA, which binding signal is on record?
The binding signal was 35.3 Kd / Kd of best base at the position.

For CACATAATTAGCTCA, which binding signal is on record?
The binding signal was 1.34 Kd / Kd of best base at the position.

Which binding signal does the source give for CACGTACTTAGCTCA here?
The binding signal was 47.3 Kd / Kd of best base at the position.

With CACTTAATTAGCTCA as the sequence, how does the binding signal read?
Its binding signal is 2.71 Kd / Kd of best base at the position.

CACGTGATTAGCTCA was tested. Which binding signal did it give?
Its binding signal is 30.7 Kd / Kd of best base at the position.

For CAGGTAATTAGCTCA, which binding signal is on record?
Its binding signal is 1.11 Kd / Kd of best base at the position.

How did the binding signal turn out when CAAGTAATTAGCTCA was run?
The binding signal was 1.41 Kd / Kd of best base at the position.

Which binding signal does the source give for AACGTAATTAGCTCA here?
The binding signal was 1.04 Kd / Kd of best base at the position.

How did the binding signal turn out when CACGTATTTAGCTCA was run?
Its binding signal is 11.1 Kd / Kd of best base at the position.

With CACGTAACTAGCTCA as the sequence, how does the binding signal read?
Its binding signal is 72.2 Kd / Kd of best base at the position.

How did the binding signal turn out when CACCTAATTAGCTCA was run?
Its binding signal is 1.08 Kd / Kd of best base at the position.

With CACGAAATTAGCTCA as the sequence, how does the binding signal read?
Its binding signal is 16.8 Kd / Kd of best base at the position.

For CACGTAATTAACTCA, which binding signal is on record?
The binding signal was 9.76 Kd / Kd of best base at the position.

CACGTAATCAGCTCA was tested. Which binding signal did it give?
Its binding signal is 40.1 Kd / Kd of best base at the position.

CGCGTAATTAGCTCA was tested. Which binding signal did it give?
The binding signal was 1.07 Kd / Kd of best base at the position.

How did the binding signal turn out when CACGTTATTAGCTCA was run?
Its binding signal is 26.4 Kd / Kd of best base at the position.

How did the binding signal turn out when CCCGTAATTAGCTCA was run?
Its binding signal is 1.04 Kd / Kd of best base at the position.

With CACGTAATTAGCTCC as the sequence, how does the binding signal read?
Its binding signal is 3.56 Kd / Kd of best base at the position.

Which binding signal does the source give for CACGTAATTAGCTAA here?
Its binding signal is 3.58 Kd / Kd of best base at the position.

How did the binding signal turn out when CACGTAATTATCTCA was run?
Its binding signal is 1.9 Kd / Kd of best base at the position.

With CACGTAATTAGCACA as the sequence, how does the binding signal read?
The binding signal was 5.4 Kd / Kd of best base at the position.

How did the binding signal turn out when CACGTAAGTAGCTCA was run?
The binding signal was 63.6 Kd / Kd of best base at the position.

CACGTAAATAGCTCA was tested. Which binding signal did it give?
Its binding signal is 54.5 Kd / Kd of best base at the position.

With CACGTAATTAGGTCA as the sequence, how does the binding signal read?
Its binding signal is 7.3 Kd / Kd of best base at the position.

Which binding signal does the source give for CACGTAATTACCTCA here?
Its binding signal is 1.46 Kd / Kd of best base at the position.

How did the binding signal turn out when CACGTAATTGGCTCA was run?
The binding signal was 8.18 Kd / Kd of best base at the position.

CACGTAATTTGCTCA was tested. Which binding signal did it give?
The binding signal was 10.5 Kd / Kd of best base at the position.

How did the binding signal turn out when CTCGTAATTAGCTCA was run?
Its binding signal is 1.19 Kd / Kd of best base at the position.

With TACGTAATTAGCTCA as the sequence, how does the binding signal read?
The binding signal was 1.04 Kd / Kd of best base at the position.

For CACGTAATTAGCCCA, which binding signal is on record?
Its binding signal is 4.42 Kd / Kd of best base at the position.

How did the binding signal turn out when CACGTAATTCGCTCA was run?
Its binding signal is 43.1 Kd / Kd of best base at the position.

Which Kd does the source give for CACGTAATTAGCTCA here?
The Kd was roughly 1.7 nM.

Which binding signal does the source give for CACGCAATTAGCTCA here?
Its binding signal is 2.2 Kd / Kd of best base at the position.

CACGGAATTAGCTCA was tested. Which binding signal did it give?
Its binding signal is 38.4 Kd / Kd of best base at the position.

With CATGTAATTAGCTCA as the sequence, how does the binding signal read?
The binding signal was 1.24 Kd / Kd of best base at the position.

For CACGTAATTAGCTCG, which binding signal is on record?
The binding signal was 2.39 Kd / Kd of best base at the position.
